# Source: the supplement of paper PMC5407854, “Inhibitor of ppGalNAc-T3-mediated O-glycosylation blocks cancer cell invasiveness and lowers FGF23 levels” (eLife, 2017)
# In all, about 1,700 compounds were measured (“T3 sensor activation Q score (MG/GFP ratio z-score vs DMSO controls)”: median about 0.25, highest 2% from about 1.9 on). The list comes from a sample in which the highest values are over-represented; it also holds similar structures and randomly drawn compounds.
# System: ppGalNAc-T3 sensor
# Assay: T3 sensor activation Q score (MG/GFP ratio z-score vs DMSO controls) (SD units); higher = more sensor activation (inhibition of ppGalNAc-T3 glycosylation)
# Settings: HEK293 sensor cells; 10 µM; 6 h
# Procedure: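 Cells were treated with compound at 10 uM for 6 h, then MG/GFP ratio was read by flow cytometry (10,000 cells per well, duplicate wells). Q = (R - R_neg)/SD_neg relative to DMSO vehicle controls; the signal rises when the glycosyltransferase is inhibited.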
row,SMILES,T3 sensor activation Q score
1,CN(C)S(=O)(=O)c1ccccc1N=C=S,-1.15
2,CC1=Nc2ccccc2/C1=C\c1c(C)[nH]c2ccccc12,-0.45
3,CN(C)CCCN1c2ccc3ccccc3c2Sc2cccc(Cl)c21,-0.4
4,CC1CC(C)(C)NC2(CCCC2)N1 (stereo not given),-0.6
5,O=C(Nc1cccc([N+](=O)[O-])c1)c1cccc(C(=O)Nc2cccc([N+](=O)[O-])c2)c1,-0.25
6,CC(=O)[C@@]1(O)[C@H](C)C[C@H]2[C@@H]3C=C(C)C4=Cc5c(cnn5-c5ccccc5)C[C@]4(C)[C@H]3[C@@H](O)C[C@@]21C,5
7,CN(C)S(=O)(=O)Nc1cccc(Br)c1,1.8
8,COCC(=O)OC1CCn2c1nc1c2C(=O)C(C)=C(NC(C)=O)C1=O (stereo not given),-0.35
9,c1ccc(-c2nnc3nc(N4CCCCC4)nc(N4CCCCC4)n23)cc1,1.3
10,CC1(C)CC(Nc2ccc(Nc3ccccc3)cc2)CC(C)(C)N1,1.85
11,CCOC(=O)c1nn(-c2ccccc2)cc1O,0.05
12,Cc1ccc(NC(=O)c2ccc(CN3CCN(C)CC3)cc2)cc1Nc1nccc(-c2cccnc2)n1,-1.55
13,Nc1ccc(N=Nc2ccc(O)cc2)c(N)n1,1.5
14,Cc1c(-c2ccccc2)n(O)[n+]([O-])c1-c1ccccc1,0.7
15,CCOC(=O)c1nn(C)c2[nH]c(=O)n(C)c(=O)c12,0.15
16,COc1ccc(OC)c(NC(=O)c2cc3oc4ccccc4c3cc2O)c1,-1.55
17,Nc1ncnc2c([C@@H]3O[C@H](CO)[C@@H](O)[C@H]3O)c[nH]c12,0.15
18,C=CCNC(=S)NCC,1.9
19,CC1=C2C3OC(=O)C(C)C3CCC2(C)C=C(Cl)C1=O (stereo not given),1.1
20,CC(C)(C)n1nc(C2CC2)cc1NC(=O)Nc1ccc(Cl)cc1,0.7
21,O=[N+]([O-])C1C(c2ccccc2)C12c1ccccc1-c1ccccc12 (stereo not given),3.55
22,Cc1ccc(C(=O)Nc2ccc(CN3CCN(C)CC3)c(C(F)(F)F)c2)cc1C#Cc1cnc2cccnn12,1.9
23,Cn1c(=O)c2[nH]c(N3CCCCC3)nc2n(C)c1=O,1.9
24,CCOC(=O)Nc1c2ccccc2nc2ccccc12,-1.8
25,CCOC(=O)/C(C#N)=C1\SS/C(=C(/C#N)C(=O)OCC)S1,0.55
26,N#CC1=C2CCCCC2(O)NC1=O (stereo not given),-0.45
27,CC(=O)NCCCOc1ccc([N+](=O)[O-])cc1Cl,-0.6

row,SMILES,T3 sensor activation Q score
1,C[C@@H]1O[C@@H](Oc2c(-c3cc(O)c(O)c(O)c3)oc3cc(O)cc(O)c3c2=O)[C@H](O)[C@H](O)[C@H]1O,0.05
2,NCCN1CCNCC1,1.85
3,CCOc1ccc(NC(=O)C2CCCN(C)C2)cc1 (stereo not given),0.6
4,CC1=CC2C(C(O)CC3(C)C2CC(C)C32OCOC23COCO3)C2(C)CC(=CO)C(=O)C=C12 (stereo not given),-3.35
5,N=C(N)n1c(N)nc2ccccc2c1=O,-0.55
6,Nc1ccc2c(c1)Cc1cc(Cl)c(Cl)cc1-2,-0.65
7,Cc1cc(C)n2c(C)nnc2c1,1.85
8,Nc1ccc(S(=O)(=O)NCC2CCCCO2)cc1 (stereo not given),1.6
9,c1cc(CN2CCCNCCNCCCNCC2)ccc1CN1CCCNCCNCCCNCC1,-0.5
10,Nc1nc(N)c2cc(Sc3ccc4ccccc4c3)ccc2n1,1.15
11,COc1ccccc1NC(=O)c1cc2ccccc2cc1O,-0.55
12,CCOc1ccc(/C=C2\CCc3ccccc3C2=O)cc1,1.85
13,CCc1noc2cc(-c3ccccc3)n(C)c(=O)c12,0.35
14,COc1ccc(Br)c2c1C(=O)CC2,-1.4
15,O=c1cc(-c2ccccc2)oc2ccc(O)cc12,0.15
16,C=CCOc1ccc(S(C)(=O)=O)cc1,1.85
17,C=CCNC(=S)NCC=C,0.35
18,O=C(O)CSc1nc2ccccc2s1,-0.1
19,NC1(N2SC(S)=C3CCCC=C32)CCCCC1,0.75
20,Cc1nnc2nc(-c3ccccc3)nc(-c3ccccc3)n12,-1.75
21,CCCNC(=O)c1ccc(S(N)(=O)=O)cc1,0.65
22,O=C(Nc1ccc(Nc2ccncc2)cc1)c1ccc([N+](=O)[O-])cc1,0.75
23,Cn1c(=O)c2c(nc(N3CCCCC3)n2C)n(C)c1=O,-0.65
24,c1ccc(-c2nc[nH]c2-c2ccccc2)cc1,0.1
25,Cc1cnc(SCc2ccc(Cl)cc2Cl)[nH]c1=O,-0.3
26,NC(N)=NCCCS(=O)(=O)Nc1ccc(Nc2c3ccccc3nc3cc([N+](=O)[O-])ccc23)cc1,-0.75
27,CCN(CC)Cc1cc2[nH]c3c4ccc(Cl)cc4ncc3c2cc1OC,1.9

row,SMILES,T3 sensor activation Q score
1,CC(=NO)C1CC(CC(=O)O)C1(C)C (stereo not given),-0.55
2,CCC(C)NC(=O)c1cccc(C)c1 (stereo not given),1.35
3,S=c1[nH]cc2cnccn12,-1.4
4,CCOC(=O)c1nnsc1-c1ccc(-c2snnc2C(=O)OCC)cc1,0.95
5,O=C(N(c1ccccc1)c1ccccc1)N(c1ccccc1)c1ccccc1,1
6,CCCSc1ncnc2[nH]ncc12,1.45
7,OCc1nc2nc(Cl)c(Cl)nc2[nH]1,-1.15
8,Cn1c(=O)c2c(nc(Oc3ccccc3)n2C)n(C)c1=O,0.7
9,CCCCOc1ccc(N=Nc2ccc(N)nc2N)cn1,1.7
10,Cc1ccc(S(=O)(=O)N2CC=C(N)N2)cc1,-0.2
11,CC(=O)Nc1ccc2cc3ccc(NC(C)=O)cc3nc2c1,0.2
12,CC1CC=C(O)C12OCC(C)(C)CO2 (stereo not given),-0.05
13,C#CC1(O)CCC2C3CCC4=Cc5oncc5CC4(C)C3CCC21C (stereo not given),0.1
14,ClCC(CNCc1ccccc1)c1ccccc1 (stereo not given),0.35
15,CCCCCCCC1(C)NC(=O)NC1=O (stereo not given),-1.9
16,O=C(Nc1ccc(Nc2ccncc2)cc1)c1ccc(Nc2ccnc3ccc([N+](=O)[O-])cc23)cc1,9.85
17,N#CC1=CC2CN(Cc3ccccc3)C1C1C(=O)N(c3ccccc3)C(=O)C21 (stereo not given),0.45
18,O=C(Nc1ccc2ncccc2c1)Nc1ccc2ncccc2c1,0.15
19,CCOC(=O)c1cc(OCC)c2c(ccc3ccccc32)n1,1.85
20,c1ccc(Nc2cccc3c(Nc4ccccc4)cccc23)cc1,-0.45
21,C/C(=N\NC(=S)N1CC2CCC(CC2)C1)c1cnccn1,-1.2
22,CN(C)c1ccc(/C=C2/C=C(c3ccc4c(c3)CCCC4)OC2=O)cc1,0.9
23,NC(=O)CCC(C(=O)O)N1C(=O)c2ccc(O)cc2C1=O (stereo not given),-0.1
24,Nc1nc(Nc2ccccc2)n[nH]1,-0.55
25,O=C(/C=C/c1ccccc1)CC(c1ccccc1)N1CCOCC1 (stereo not given),0.15
26,Cc1nc2ccccc2nc1NS(=O)(=O)c1ccc(N)cc1,-0.1
